Common to all, as to settings: concentration: 10 µM; 24 h
The subject of test [1] is HCC1569. Description: cell number relative to DMSO (% of DMSO); higher = more cells (less growth inhibition / toxicity). The procedure, abridged:
(§1)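 HCC1569 and TDF cells were seeded at 800 per well in 384-well plates in RPMI with 10% FBS and treated with compounds at 10 µM for 24 h at 37 °C, in triplicate. After fixation in 3.7% formaldehyde, cells were stained with a rabbit anti-H1.0 antibody, an AlexaFluor 647 secondary and DAPI, and six fields per well were imaged at ×10. H1.0 nuclear intensity or cell number is given as percent of the plate control, using the median of replicates, with HCC1569 values smoothed for positional effects.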

Test [2] has as its system TDF. The description is as above. Summed up: as §1
Test [3] concerns TDF. The test can be described thus: H1.0 immunofluorescence intensity relative to DMSO (% of DMSO); higher = stronger H1.0 induction, active = 120 or more. The procedure, abridged: as §1
The subject of test [4] is HCC1569. Description: H1.0 immunofluorescence intensity relative to DMSO (% of DMSO); higher = stronger H1.0 induction, active = 140 or more. Summed up:
as §1

Consider 25 compounds from the supplement of paper PMC7156485.

The structures appear in SMILES notation.
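For H1.0 immunofluorescence intensity relative to DMSO in this document: TDF is a line of transformed human dermal fibroblasts of mesenchymal origin.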
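For cell number relative to DMSO in this document: TDF denotes transformed human dermal fibroblasts of mesenchymal origin.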

Turning to `CN1C2CCCC1CC(NC(=O)c1nn(C)c3ccccc13)C2` (stereo not given) [Granisetron], the cell number turned out to be 93.7 with HCC1569 [1] and 93.9 in the test with TDF [2]. Besides, the H1.0 immunofluorescence intensity was 104 (inactive) in the test with TDF [3] and 102 (inactive) in the test on HCC1569 [4].

With `CC1(C)C(=O)N(CCN2CCC(C(=O)c3ccc(F)cc3)CC2)c2ccccc21.Cl` [LY-310,762 hydrochloride], the cell number amounted to 101 in the test on HCC1569 [1] and 94.5 in the test on TDF [2]. For the same compound, the values for the H1.0 immunofluorescence intensity with TDF [3] and with HCC1569 [4] were 94.2 (inactive) and 95.7 (inactive), respectively.

On to `O=c1cc(-c2ccc(O)cc2)oc2c(C3OC(CO)C(O)C(O)C3O)c(O)cc(O)c12` (stereo not given) [Vitexin], for which the cell number was 101 in the test with HCC1569 [1] and 100 with TDF [2]. In addition, the H1.0 immunofluorescence intensity is 99.5 (inactive) with TDF [3] and 85.1 (inactive) in the test on HCC1569 [4].

`CCN(CC)Cc1ccc(C(=O)N(CCc2ccccc2OC)[C@@H]2CCNC2)cc1.Cl.Cl`: the cell number in the test with HCC1569 [1] worked out at 98.5; in the test on TDF [2] it was 95.9. Also, the results for the H1.0 immunofluorescence intensity in the test with TDF [3] and in the test on HCC1569 [4] were 100 (inactive) and 115 (inactive), respectively.

Regarding `Cl.NC(CO)C(=O)NNCc1ccc(O)c(O)c1O` (stereo not given) [Benserazide hydrochloride], the cell number amounted to 91.1 in the test on HCC1569 [1] and 95.6 in the test with TDF [2]. Besides, the H1.0 immunofluorescence intensity was 98.3 (inactive) in the test on TDF [3] and 96.3 (inactive) with HCC1569 [4].

In the case of `Nc1nc(N)nc(-c2cc(Cl)ccc2Cl)n1` [Irsogladine], the cell number with HCC1569 [1] and with TDF [2] was 105 in each case. Moreover, the H1.0 immunofluorescence intensity with TDF [3] is 94.5 (inactive); in the test on HCC1569 [4], 107 (inactive).

As for `OCC1OC(n2cnc3c(NC4CC5CCC4C5)ncnc32)C(O)C1O` (stereo not given), the cell number with HCC1569 [1] amounted to 99.1; in the test with TDF [2] it was 92.5. The H1.0 immunofluorescence intensity was 96.9 (inactive) in the test on TDF [3] and 91.9 (inactive) in the test on HCC1569 [4].

In the case of `O=c1ccc2ccc(O)c(O)c2o1` [7,8-dihydroxy-2H-chromen-2-one], the cell number in the test with HCC1569 [1] was determined as 99.2; in the test on TDF [2] it was 79.9. For the same compound, the H1.0 immunofluorescence intensity is 96.2 (inactive) in the test with TDF [3] and 91 (inactive) with HCC1569 [4].

Consider `CCCCCC=CCC=CCC=CCCCCCCC(=O)OC(COCCCCCCCCCCCCCCCC)COP(=O)([O-])OCC[N+](C)(C)C` (stereo not given), for which the results for the cell number with HCC1569 [1] and in the test on TDF [2] were 101 and 98.5, respectively. Also, the H1.0 immunofluorescence intensity in the test on TDF [3] is 96.6 (inactive); with HCC1569 [4] it was 96.9 (inactive).

For `C[N+](C)(C)CCOC(N)=O.[Cl-]` [Carbachol], the cell number with HCC1569 [1] amounted to 105; with TDF [2], 120. Further, the H1.0 immunofluorescence intensity in the test on TDF [3] is 100 (inactive); with HCC1569 [4], 96.9 (inactive).

As for `O=C1c2ccccc2-[n+]2ccc3c([nH]c4ccccc43)c21.[Cl-]` [Fascaplysin, Synthetic], the cell number in the test on HCC1569 [1] was 49.8; in the test with TDF [2], 6.76. The results for the H1.0 immunofluorescence intensity in the test with TDF [3] and in the test on HCC1569 [4] were 182 (active) and 60.9 (inactive), respectively.

In the case of `Cl.Cl.O=S(=O)(NCCNCC=Cc1ccc(Br)cc1)c1cccc2cnccc12` [H-89, Dihydrochloride], the cell number came out at 96.6 with HCC1569 [1] and 110 with TDF [2]. Further, the H1.0 immunofluorescence intensity is 92.7 (inactive) with TDF [3] and 129 (inactive) in the test with HCC1569 [4].

With `NC(Cc1ccc(O)c(O)c1)C(=O)O` (stereo not given) [Levodopa], the cell number in the test with HCC1569 [1] was determined as 96.9; with TDF [2], 102. Further, the H1.0 immunofluorescence intensity with TDF [3] was 93.3 (inactive); in the test with HCC1569 [4] it was 96.9 (inactive).

Take `c1coc(CNc2ncnc3nc[nH]c23)c1` [Kinetin]: the cell number in the test on HCC1569 [1] is 103; with TDF [2], 112. In addition, the H1.0 immunofluorescence intensity was 95.4 (inactive) in the test on TDF [3] and 92.8 (inactive) in the test with HCC1569 [4].

On to `CN1CCN(C2=Nc3ccccc3Oc3ccc(Cl)cc32)CC1.O=C(O)CCC(=O)O` [Loxapine succinate], for which the cell number turned out to be 101 in the test on HCC1569 [1] and 94.3 with TDF [2]. For the same compound, the H1.0 immunofluorescence intensity with TDF [3] is 95.8 (inactive); in the test on HCC1569 [4], 110 (inactive).

As for `C=CCc1ccc(O)c(OC)c1` [Eugenol], the cell number with HCC1569 [1] was 103; in the test with TDF [2] it was 114. The H1.0 immunofluorescence intensity is 89.5 (inactive) in the test with TDF [3] and 95.1 (inactive) in the test on HCC1569 [4].

As to `COC(=O)CCc1ccc(OCC(O)CNC(C)C)cc1` (stereo not given) [Esmolol], the cell number in the test with HCC1569 [1] was found to be 100; in the test on TDF [2] it was 95.1. Besides, the H1.0 immunofluorescence intensity is 101 (inactive) in the test on TDF [3] and 91.9 (inactive) in the test on HCC1569 [4].

For the compound `COc1cc2c(Nc3ccc(NC(=O)c4ccccc4)cc3)ncnc2cc1OCCCN1CCOCC1`, the cell number is 49.8 in the test on HCC1569 [1] and 44 with TDF [2]. Further, the H1.0 immunofluorescence intensity with TDF [3] is 126 (active); in the test on HCC1569 [4], 151 (active).

`CCCCCCCCC=CCCCCCCCCC(=O)O` [10(E)-Nonadecenoic acid]: the cell number was determined as 96.1 in the test with HCC1569 [1] and 98.8 in the test with TDF [2]. Also, the values for the H1.0 immunofluorescence intensity in the test on TDF [3] and in the test on HCC1569 [4] were 97.4 (inactive) and 101 (inactive), respectively.

For `COc1cc2nc(N(C)CCCNC(=O)C3CCCO3)nc(N)c2cc1OC` (stereo not given) [Alfuzosin], the values for the cell number with HCC1569 [1] and with TDF [2] were 99.7 and 96.5, respectively. For the same compound, the H1.0 immunofluorescence intensity with TDF [3] is 97.7 (inactive); in the test with HCC1569 [4], 102 (inactive).

Consider `CCCc1nc(C)c2c(=O)nc(-c3cc(S(=O)(=O)N4CCN(CC)CC4)ccc3OCC)[nH]n12` [Vardenafil], for which the cell number in the test with HCC1569 [1] came to 105; with TDF [2] it was 108. Besides, the H1.0 immunofluorescence intensity with TDF [3] was 91 (inactive); in the test with HCC1569 [4], 100 (inactive).

Take `CC1CC2C3CCC4=CC(=O)C=CC4(C)C3(F)C(O)CC2(C)C1(O)C(=O)CO` (stereo not given) [Betamethasone]: the cell number in the test with HCC1569 [1] was 97.2; in the test on TDF [2], 106. In addition, the H1.0 immunofluorescence intensity in the test on TDF [3] is 75.2 (inactive); in the test on HCC1569 [4] it was 99.5 (inactive).

With `Br.CN1CCc2cc(O)c(O)cc2C1Cc1ccc(O)c(O)c1.O.O.O` (stereo not given), the results for the cell number in the test on HCC1569 [1] and with TDF [2] were 105 and 108, respectively. Moreover, the H1.0 immunofluorescence intensity is 93.9 (inactive) with TDF [3] and 89.2 (inactive) in the test with HCC1569 [4].

`CCOC(=O)Nc1ccc(NCc2ccc(F)cc2)nc1N.O=C(O)C=CC(=O)O` [Flupirtine maleate]: the cell number with HCC1569 [1] was 97.3; with TDF [2], 99.2. In addition, the H1.0 immunofluorescence intensity was 89.1 (inactive) in the test with TDF [3] and 105 (inactive) in the test with HCC1569 [4].

With `O=C(Nc1ccc(Cl)cc1)Nc1cccc(-c2cccc(N3CCCC3)n2)c1`, the cell number worked out at 96 in the test on HCC1569 [1] and 87.5 in the test on TDF [2]. For the same compound, the H1.0 immunofluorescence intensity with TDF [3] is 98.6 (inactive); with HCC1569 [4] it was 114 (inactive).
